Screening results from PubChem BioAssay.
Compounds with a hit are over-represented: about 22% of the library has one in this group of screens.
CYP2C19 activ – human CYP2C19 activators, primary screen, biochemical, luminescence | Cytochrome P450 2C19 (Homo sapiens), P33261 | recombinant CYP2C19, luciferin-H EGE luminescence; active compounds read high; 0 = fully inhibited enzyme, 1 = untreated enzyme | activation factor at 5 µM | 96,000 tested, under 10 active | AID 1025, 2008;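 active = activation factor of at least 2 at 5 µM in the primary screen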;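 note: 0 = wells with 2.5 mM tranylcypromine and 1 = vehicle-only wells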
Target sequence (P33261 whole entry, looked up): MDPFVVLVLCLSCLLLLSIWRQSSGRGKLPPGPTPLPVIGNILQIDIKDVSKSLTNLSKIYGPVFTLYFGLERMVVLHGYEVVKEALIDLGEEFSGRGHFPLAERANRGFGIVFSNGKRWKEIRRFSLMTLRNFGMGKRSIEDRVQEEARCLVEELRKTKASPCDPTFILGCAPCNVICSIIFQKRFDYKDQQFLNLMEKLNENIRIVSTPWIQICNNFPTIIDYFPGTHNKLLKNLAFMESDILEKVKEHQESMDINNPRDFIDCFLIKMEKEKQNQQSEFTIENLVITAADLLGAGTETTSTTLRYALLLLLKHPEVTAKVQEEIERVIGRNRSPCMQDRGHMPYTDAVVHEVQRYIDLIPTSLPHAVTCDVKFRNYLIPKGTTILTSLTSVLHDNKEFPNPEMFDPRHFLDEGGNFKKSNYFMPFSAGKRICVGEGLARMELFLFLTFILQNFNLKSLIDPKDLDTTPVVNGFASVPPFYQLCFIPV
Measles CPE – compounds protecting cells from measles virus cytopathic effect, primary screen, measles RdRp inhibitor project, single point, MLSMR library, absorbance. Measles virus-infected cells, CPE protection. protection (pct of control), % at 4 µM. hit rate 1.5% among 140,000; in the data active = protection mostly above about 24%, no sharp cut-off; inactive = mostly below about 26%
CYP2C9 inhib – blockers of cytochrome P450 2C9 activity – biochemical, luminescence, ADME assay, primary screen; hit rate 20% among 96,000; CYP2C9 Supersomes, luciferin-H conversion; AID 777, 2007; inhibition, % at 5 µM; P11712;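 active = blocking of liver enzyme CYP2C9 beyond about 50% at 5 µM, limit read from the data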
CYP2C9 act – human CYP2C9 activators, primary screen, biochemical, luminescence; hit rate 1.4% among 96,000; Cytochrome P450 2C9 (Homo sapiens), P11712; activation factor at 5 µM; recombinant CYP2C9, luciferin-H conversion; active compounds read high; factor 1 = untreated enzyme, 0 = blocked;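 active = activation factor of 2 or more for CYP2C9 at a 5 µM dose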;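 note: 0 = sulfaphenazole-blocked wells and 1 = vehicle-only wells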
CYP2C19 inh – blockers of cytochrome P450 2C19 activity – biochemical, luminescence, ADME assay, primary screen | P33261 | CYP2C19 Supersomes, luciferin-H EGE luminescence, 30 min | inhibition, % at 5 µM | hit rate 21% among 96,000 | AID 778, 2007;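 active = CYP2C19 inhibition above a set limit at 5 µM in the primary screen, cut at about 50% in these data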;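 note: plate controls were negative control wells for no effect and 2.5 mM tranylcypromine positive control for full effect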
* = called active by the depositor; x = no result shown.

SMILES	CYP2C19 activ	Measles CPE	CYP2C9 inhib	CYP2C9 act	CYP2C19 inh
O=C(CSc1nnc(-c2ccncc2)n1Cc1ccco1)OC1CCCCC1	0	6	92*	0.1	98*
COc1ccc(NC(=O)CCn2nnc(-c3ccc(C)cc3)n2)cc1OC	x	55*	x	x	x
O=C(Nc1cc(C(F)(F)F)ccc1-n1cnc2ccccc21)c1ccccc1	x	10	x	x	x
Cc1cc(C(=O)CN2C(=O)CCC2=O)c(C)n1Cc1ccccc1	0.4	7	37	0.6	62*
Oc1ccc(Cl)cc1Cc1cc(Cl)ccc1O	x	16	x	x	x
O=C(CSCc1ccc(Cl)cc1)N1CCOCC1	x	11	x	x	x
c1ccc(CSc2nnc(-c3ccco3)n2Cc2ccco2)cc1	0.2	21	22	0.8	78*
COc1cc(C(=O)Nc2c(C)cc(C)cc2C)c([N+](=O)[O-])cc1OC	x	15	x	x	x
N#Cc1c(-c2ccc3c(c2)OCO3)ccn2nc(-c3cccc(C(F)(F)F)c3)nc12	0.6	2	10	0.9	38
CC(C)CN1C(=O)c2ccc(NC(=O)c3ccccc3F)cc2C1=O	1.1	6	-19	1.2	-8
CC1(C)Oc2ccc(C(=O)NC3CCCC3)cc2N(CC(=O)NC2CCCCC2)C1=O	0.7	31	82*	0.2	34
O=C(CSc1nc2ccc([N+](=O)[O-])cc2[nH]1)NC1CCCCC1	0.4	10	62*	0.4	64*
CC(NC(=O)c1ccco1)C(=O)OCc1cccc(Cl)c1 (configuration not stated)	0.5	15	4	1	45
COc1ccc(C(=O)Cc2cc(OC)c(OC)cc2[N+](=O)[O-])cc1	0.9	14	-30	1.3	8
CCCCn1nnnc1NCc1cccnc1	0.3	8	-4	1	70*
Cc1ccc(C)c(N2CCN(C(=O)Cn3cccc3)CC2)c1	0.8	9	0	1	20
CN(/N=C/c1ccncc1)c1cnn(-c2ccc(F)c(Cl)c2)c(=O)c1Cl	0.1	10	93*	0.1	91*
Cc1cccc(-c2csc(NC(=O)c3cnccn3)c2C(=O)OC(C)C)c1	0.7	30	50*	0.5	30
COc1ccc(-c2[nH]c(-c3cc(OC)c4c(c3)OCO4)nc2-c2ccccc2)cc1	x	16	x	x	x
COCCn1c(SCC(N)=O)nnc1-c1c[nH]c2ccccc12	0.7	5	12	0.9	27
O=C(NC(=O)N1CCN(c2cccc(Cl)c2)CC1)c1ccccc1	0.8	2	19	0.8	18
COc1ccc(C2C(C(=O)Nc3ccc(F)cc3)=C(C)Nc3nc(CCCO)nn32)cc1 (configuration not stated)	1	16	42	0.6	2
CCOC(=O)N1CCN(S(=O)(=O)c2cccc3nonc23)CC1	0.2	26	71*	0.3	82*
CC(=O)Nc1ccc(S(=O)(=O)Oc2cccc(N3C(=O)C4CCCCC4C3=O)c2)cc1 (configuration not stated)	0.6	5	75*	0.2	41
COc1ccc(N(CC(=O)NC2CCCCC2)C(=O)CCCC(=O)Nc2ccccn2)c(OC)c1	0.7	15	41	0.6	27
SMILES	CYP2C19 activ	Measles CPE	CYP2C9 inhib	CYP2C9 act	CYP2C19 inh
O=C(CCN1C(=O)COc2ccccc21)NCc1cccnc1	x	6	x	x	x
CCOC(=O)C1CCN(C(c2cc3ccc(C)c(C)c3[nH]c2=O)c2nnnn2C2CCCCC2)CC1 (configuration not stated)	0.2	7	90*	0.1	80*
CCn1c(CSc2nc(C)cc(C)n2)nnc1SCC(=O)Nc1nc(-c2ccccc2)cs1	1	17	-32	1.3	4
Cc1noc(C)c1COC(=O)c1cc(=O)[nH]c2ccccc12	0.4	4	80*	0.2	60*
Cc1cc(NC(=O)c2cccc(F)c2)ncc1NC(=O)c1ccco1	0	6	63*	0.4	96*
Cc1nn(-c2ncc(C(F)(F)F)cc2Cl)c(=O)n1-c1cccc(Cl)c1	0.5	14	-82	1.8	46
COc1ccc(CCCC(=O)NC2CCCCC2C)c(C)c1 (configuration not stated)	0.7	21	-36	1.4	28
Cc1cc2ncn(C(=O)c3c(-c4c(Cl)cccc4Cl)noc3C)c2cc1C	0.3	1	69*	0.3	72*
CCOC(=O)c1c(NC(=O)C2c3ccccc3Oc3ccccc32)sc(C(N)=O)c1C	0.5	8	78*	0.2	46
CCOC(=O)NCCc1ccc(OC)cc1	0.2	2	64*	0.4	83*
CCOc1cc(NC(=O)C2CCCCC2)c(OCC)cc1NC(=O)c1ccco1	0.6	4	22	0.8	44
COc1ccccc1NC(=O)CSc1nnc(C2CCCCC2)o1	0.4	15	44	0.6	56*
CCOc1ccc(Br)cc1S(=O)(=O)Nc1nc(CN2CCOCC2)nc2sc(C)c(C)c12	0.8	2	30	0.7	17
O=C(Nc1c(Cl)cc(Cl)cc1-c1nc2ccccc2s1)c1ccc(Br)o1	0.9	16	55*	0.4	11
Cc1cccc2c(SCC(=O)NCC3CCCO3)nc(-c3ccc(F)cc3)nc12 (configuration not stated)	0.5	17	48	0.5	52*
O=C(CCn1nnc(-c2cccs2)n1)N1CCc2ccccc2C1	0.7	2	22	0.8	26
Cc1cc(C)n(C2CCCCC2OC(=O)c2ccccc2)n1 (configuration not stated)	0.5	4	19	0.8	53*
COc1ccc(C2(C)NC(=O)N(Cc3cc(Cl)cc4c3OCOC4)C2=O)cc1OC (configuration not stated)	0.4	23	-177	2.8*	65*
CCCCNC(c1ccccc1)c1ccncc1 (configuration not stated)	0.3	1	45	0.6	70*
Cc1ccccc1CSCCC(=O)NCCC1=CCCCC1	x	4	x	x	x
Cc1ccc(CN(C#N)c2nc(C)cc(C)n2)cc1	0.6	5	-52	1.5	44
Cc1ccccc1OCCCC(=O)Nc1ccc2c(c1)OCO2	0.4	3	39	0.6	63*
N=C1C(c2ccccc2)=C(O)C2CCc3ccccc3N12 (configuration not stated)	1.2	9	-18	1.2	-20
CCn1cc(C(=O)NCc2ccco2)c(=O)c2cc(S(=O)(=O)N3CCc4ccccc4C3)ccc21	0.6	8	78*	0.2	36
COC(=O)N1CCN(c2ccc(OC)cc2)CC1	0.6	3	-9	1.1	45
SMILES	CYP2C19 activ	Measles CPE	CYP2C9 inhib	CYP2C9 act	CYP2C19 inh
Cc1cccc(NC(=O)C2CCCN(S(=O)(=O)c3cccc4nsnc34)C2)c1 (configuration not stated)	0.7	10	40	0.6	27
CCOc1ccc(NC(=O)CNc2ccc(C)cc2Cl)cc1	0.2	13	33	0.7	78*
COc1cccc(C(=O)N(Cc2nc(-c3ccc(C)cc3)no2)C(C)C)c1	0.9	5	41	0.6	12
C=CCn1c(SCC(N)=O)nnc1-c1cc(Br)ccc1O	0.1	51	24	0.8	87*
CCC1CCCCN1C(=O)c1cc(-c2ccc(Cl)c(Cl)c2)on1 (configuration not stated)	x	6	x	x	x
Cc1ccccc1NC(=O)CN1CCC(n2nnc3ccccc32)CC1	0.8	4	8	0.9	24
